RAM network inh = inhibitors of the yeast RAM network, primary screen, dse1pr::URA3 reporter, 5-FOA selection | S. cerevisiae dse1pr::URA3 reporter, 5-FOA growth OD615, 2 d; analog-sensitive cbk1-as2 kinase mutant strain | 1.8% of 190,000 active | inhibition, % at 50 µM;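 active means inhibition above a set limit, 3 SD over mean compound inhibition, cut at about 8.4% in these data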;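 further: 0% = DMSO-only wells with no growth and 100% = 10 µM 1-NA-PP1 full growth; inhibition rescues growth on 5-FOA so higher OD means more RAM inhibition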
CHOP inhibitor = inhibitors of CHOP promoter induction, primary screen, cell-based, unfolded protein response, luciferase reporter. AID 2732, 2010. 3.8% of 220,000 active. CHO-K1 CHOP-promoter luciferase, tunicamycin-induced, 15-18 h. inhibition, % at 10 µM;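 active means compounds that reduced the stress-induced luciferase reporter signal by more than about 70% of percent inhibition, limit read from the data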;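 further: 0% = tunicamycin plus vehicle and 100% = wells without tunicamycin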
WT yeast gro inh = growth inhibition of WT strain, primary screen, mitochondrial fusion inhibitor project, WT and mutant strains, chemical genetic. mitochondrial fusion phenotypic screen. 2.1% of 190,000 active. inhibition, % at 10 µM; in the data active means inhibition above about 58%; tested in S. cerevisiae
Lmaj promast = Leishmania major promastigote growth inhibition, primary screen; Leishmania major promastigotes, resazurin fluorescence viability; inhibition, % at 10 µM; 9% of 200,000 active; in the data active means inhibition above about 50%;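 further: promastigotes grown with compound for 44 hours at 28 °C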
* = called active by the depositor. Compounds with a hit are over-represented: about 13% of the library has one in this group of screens.

What do the screens show for `Cc1cc2c(C)nc(-c3ccccc3)nc2o1`?
RAM network inh: 0; CHOP inhibitor: 59; WT yeast gro inh: 0; Lmaj promast: -2

Results for CC(C)(C)Nc1nc(N2CCCC2)nc(N2CCCC2)n1 ?
RAM network inh: -1; CHOP inhibitor: 77*; WT yeast gro inh: 11; Lmaj promast: 98*

Results for CC(C)(C)NC(=O)COc1ccc(CNCc2cccs2)cc1 ?
RAM network inh: 1; CHOP inhibitor: -5; WT yeast gro inh: 2; Lmaj promast: 77*

Results for O=C1[C@@H]2C(c3ccccc3Cl)=NO[C@@H]2C(=O)N1Cc1ccccc1 ?
RAM network inh: 2; CHOP inhibitor: -21; WT yeast gro inh: -2; Lmaj promast: -4

Results for O=C(CSC1=NNC(c2ccccn2)S1)Nc1ccc(C(F)(F)F)cc1 (stereo unspecified) ?
CHOP inhibitor: 73*

What do the screens show for `CSc1ncc(CN2CCc3c([nH]c4ccccc34)C2c2cccc(C)n2)cn1` (stereo unspecified)?
CHOP inhibitor: -1

What do the screens show for `CN(C)c1ccc(/C=C/c2nnnn2-c2ccccc2)cc1`?
RAM network inh: 0; CHOP inhibitor: -16; WT yeast gro inh: 7; Lmaj promast: 56*

Results for COc1ccc2nc(SCC(=O)N3CCCCC3)c(C#N)cc2c1 ?
RAM network inh: 5; CHOP inhibitor: 2; WT yeast gro inh: -8; Lmaj promast: 58*

What do the screens show for `CCOC(=O)CSc1nnc([C@H](Cc2ccccc2)NC(=O)OC(C)(C)C)o1`?
RAM network inh: 0; CHOP inhibitor: 12; WT yeast gro inh: 23; Lmaj promast: -2

What do the screens show for `Cc1ccccc1N(CC(=O)Nc1ccccc1C(=O)O)S(C)(=O)=O`?
RAM network inh: 2; CHOP inhibitor: -5; Lmaj promast: -6

What do the screens show for `CC1Nc2nc(N(C)C)[nH]c(=O)c2NC1C` (stereo unspecified)?
RAM network inh: 1; CHOP inhibitor: -6; WT yeast gro inh: 0; Lmaj promast: -3

Results for N#Cc1ccc(/C=C/C(=O)c2ccccc2)cc1 ?
CHOP inhibitor: -43

How did Cc1ccc(NC(=O)N2CCN(C/C=C/c3ccccc3)CC2)cc1 do in these assays?
RAM network inh: 0; CHOP inhibitor: 4; WT yeast gro inh: -1; Lmaj promast: 20

What do the screens show for `Cc1nc(N)nc(N)c1/C=C/C(C)(C)c1ccc(Cl)cc1`?
RAM network inh: 4; CHOP inhibitor: 77*; WT yeast gro inh: 69*; Lmaj promast: 100*

Results for O=S(=O)(c1cccc(C(F)(F)F)c1)N(CCCN1CCOCC1)Cc1cccs1 ?
RAM network inh: -1; CHOP inhibitor: 25; WT yeast gro inh: 0; Lmaj promast: 100*

What do the screens show for `FC(F)(F)c1cccc(Cc2noc(CN3C[C@@H]4CCC[C@H]3C4)n2)c1`?
RAM network inh: 1; CHOP inhibitor: 2; WT yeast gro inh: -4; Lmaj promast: 25

What do the screens show for `O=C(CCn1cnnn1)Nc1ccccc1`?
RAM network inh: 1; CHOP inhibitor: 8; WT yeast gro inh: 5; Lmaj promast: -7

Results for NC(=O)CCC(=O)N1CCCC(C(=O)c2ccc3c4c(cccc24)CC3)C1 (stereo unspecified) ?
RAM network inh: 0; CHOP inhibitor: -20; WT yeast gro inh: -1; Lmaj promast: -6

What do the screens show for `O=C(NCc1ccc2c(c1)OCO2)C1CCCN1C(=O)Nc1cccc(Cl)c1` (stereo unspecified)?
RAM network inh: 2; CHOP inhibitor: 0; WT yeast gro inh: 0; Lmaj promast: 99*

What do the screens show for `Cc1nc(NC(=O)c2cccs2)ccc1Br`?
RAM network inh: 0; CHOP inhibitor: -6; WT yeast gro inh: 19; Lmaj promast: 4

What do the screens show for `COc1ccc(OC)c(-c2cc(C3CCN(c4ncccc4[N+](=O)[O-])CC3)[nH]n2)c1`?
RAM network inh: 1; CHOP inhibitor: 42; WT yeast gro inh: 50; Lmaj promast: 21

What do the screens show for `O=C(/C=C/c1ccccc1)NC1CC2CCCC(C1)N2Cc1ccccc1` (stereo unspecified)?
CHOP inhibitor: -2

How did CCC(C)n1cnc2c(c1=O)c1nc3ccccc3nc1n2-c1ccc2c(c1)OCCO2 (stereo unspecified) do in these assays?
RAM network inh: 4; CHOP inhibitor: 83*; WT yeast gro inh: 4; Lmaj promast: 38

How did CCOC(=O)C1CCCN(CC(=O)Nc2c(C(=O)OC)[nH]c3ccc(Br)cc23)C1 (stereo unspecified) do in these assays?
RAM network inh: 0; CHOP inhibitor: 77*; WT yeast gro inh: 31; Lmaj promast: 5

How did Cc1cc(-n2c(C)cc(C(=O)CN3C(=O)NC4(CCCCCC4)C3=O)c2C)no1 do in these assays?
RAM network inh: 2; CHOP inhibitor: 36; WT yeast gro inh: -18; Lmaj promast: 100*

What do the screens show for `CCc1ccc(OCC(=O)NC(C)C)cc1`?
RAM network inh: -1; CHOP inhibitor: 4; WT yeast gro inh: 2; Lmaj promast: -4

How did Cc1cccc(C)c1NC(=S)NCCSc1ccc(Cl)cc1 do in these assays?
RAM network inh: 2; CHOP inhibitor: -22; WT yeast gro inh: 80*; Lmaj promast: 37

Results for COCCCNS(=O)(=O)c1ccc(SC)cc1 ?
RAM network inh: 1; CHOP inhibitor: 46; WT yeast gro inh: -7; Lmaj promast: 39

What do the screens show for `O=C(CN(CCc1ccccc1)S(=O)(=O)c1ccc(Cl)cc1)N/N=C/c1ccccc1C(=O)O`?
RAM network inh: 3; CHOP inhibitor: -5; WT yeast gro inh: 8; Lmaj promast: -2

How did O=C(CSc1nc(-c2ccc(F)cc2)nc2c1Cc1ccccc1O2)Nc1ccc(C(=O)O)cc1 do in these assays?
RAM network inh: 1; CHOP inhibitor: 15; WT yeast gro inh: 8; Lmaj promast: -18

How did COc1ccc(NC(=O)CSc2nc3ccsc3c(=O)n2CCCCCC(=O)O)cc1 do in these assays?
RAM network inh: 11*; CHOP inhibitor: -11; WT yeast gro inh: -8; Lmaj promast: -1

Results for COC(=O)c1cc(=O)n(Cc2ccc3c(c2)OCO3)c(=Nc2ccc(F)cc2)s1 ?
RAM network inh: 4; CHOP inhibitor: -22; WT yeast gro inh: 12; Lmaj promast: 87*

How did CCCNC(=S)Nc1cccc(C(F)(F)F)c1 do in these assays?
RAM network inh: -1; CHOP inhibitor: 19; WT yeast gro inh: 12; Lmaj promast: 71*

Results for COC(=O)c1cc(=O)n(Cc2cccs2)c(=Nc2ccc(F)cc2)s1 ?
RAM network inh: 1; CHOP inhibitor: -20; WT yeast gro inh: 37; Lmaj promast: 98*

Results for Cc1sc(NC(=O)c2ccco2)c(C(c2cccnc2)N2CCC(C)CC2)c1C (stereo unspecified) ?
RAM network inh: 1; CHOP inhibitor: 42; WT yeast gro inh: -14; Lmaj promast: 91*

Bioassay records: PubChem BioAssay, several laboratories
